Test results published in PubChem BioAssay (NCI).
About 79,000 compounds went through this panel and 15% of them were active in at least one assay; those are over-represented in the sample as a whole. Activity calls are given as the source filed them. No stated cut-off is given here; in the data, active means growth inhibition above about 70%; inactive means the rest.

Experiments:
[1] = NCI Yeast Anticancer Drug Screen. Data for the rad50 strain (AID 155);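 further: 0% = growth of vehicle-only cultures of the same strain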; conditions: S. cerevisiae rad50 strain growth inhibition, hits give high values
How it was run: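 Growth of the mutant yeast was measured after compound exposure and referenced to vehicle-treated cultures.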

[2] = NCI Yeast Anticancer Drug Screen. Data for the mec2-1 strain (AID 157); conditions: S. cerevisiae mec2-1 strain, hits give high values
How it was run: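 Cells of the genetically defined mec2-1 yeast strain are incubated with test compound. Inhibition of growth is calculated against vehicle-treated controls.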

[3] = NCI Yeast Anticancer Drug Screen. Data for the sgs1 mgt1 strain (AID 161);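 further: 0% = growth of cultures given vehicle only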; conditions: S. cerevisiae sgs1 mgt1 strain, hits give high values
How it was run: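 Inhibition of yeast growth, normalised to vehicle-treated controls, is reported for a strain bearing genetic alterations in DNA damage repair.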

[4] = NCI Yeast Anticancer Drug Screen. Data for the cln2 rad14 strain (AID 165);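 further: 0% = growth equal to vehicle treated cultures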; conditions: S. cerevisiae cln2 rad14 strain, hits give high values
How it was run: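 The screen exposed genetically defined yeast (cln2 rad14) to test compounds and scored growth inhibition relative to vehicle-treated controls.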

[5] = NCI Yeast Anticancer Drug Screen. Data for the bub3 strain (AID 167); conditions: S. cerevisiae bub3 mutant strain, hits give high values
How it was run: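 Whole-cell yeast assay. The mutant strain was incubated with compounds, and growth inhibition was determined by comparison with vehicle-treated cells.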

[6] = NCI Yeast Anticancer Drug Screen. Data for the mlh1 rad18 strain (AID 175); conditions: S. cerevisiae mlh1 rad18 strain growth inhibition, hits give high values
How it was run: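 Compound-treated yeast growth, normalised to vehicle controls. Strain bears defined DNA repair mutations.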

[7] = at 5.0 µM (retest, dose inferred, filed as 0.5)
[8] = at 50.0 µM (retest, dose inferred, filed as 5.0)

Measured: growth inhibition

CC1=Nc2ccccc2/C1=C\c1c(C)[nH]c2ccccc12
inactive: [1]; [7] 33% | [2]; [7] 39% | [3]; [7] 38% | [4]; [7] 10% | [5]; [7] 53% | [6]; [7] 58% | [6]; at 50.0 µM -32.6%
active: [1]; [8] 96% | [1]; at 50.0 µM 83% | [2]; [8] 98% | [2]; at 50.0 µM 86.8% | [3]; [8] 97% | [3]; at 50.0 µM 85.2% | [4]; [8] 96% | [4]; at 50.0 µM 74.3% | [5]; [8] 97% | [5]; at 50.0 µM 87.8% | [6]; [8] 94%

O=C1NC(c2ccccc2)(c2cccs2)C(=O)N1C1c2ccccc2Oc2ccccc21 (stereo not given)
active: [1]; [8] 87% | [1]; at 50.0 µM 90.3% | [2]; [8] 92% | [2]; at 50.0 µM 84.7% | [3]; [8] 92% | [3]; at 50.0 µM 91% | [4]; [8] 84% | [4]; at 50.0 µM 84.2% | [5]; [8] 91% | [5]; at 50.0 µM 86.8% | [6]; [8] 87% | [6]; at 50.0 µM 87.4%
inactive: [1]; [7] 0% | [2]; [7] -11% | [3]; [7] -18% | [4]; [7] -7% | [5]; [7] -5% | [6]; [7] 21%

COC(=O)c1ccc(NCC2=C(Br)C(=O)C=CC2=O)cc1Cl
inactive: [1]; [7] 43% | [2]; [7] 35% | [3]; [7] 35% | [4]; [7] 43% | [5]; [7] 44% | [6]; [7] 37%
active: [1]; [8] 98% | [1]; at 50.0 µM 89.4% | [2]; [8] 98% | [2]; at 50.0 µM 77.6% | [3]; [8] 98% | [3]; at 50.0 µM 92.3% | [4]; [8] 98% | [4]; at 50.0 µM 88.8% | [5]; [8] 98% | [5]; at 50.0 µM 90.8% | [6]; [8] 97% | [6]; at 50.0 µM 89.7%

O=C1c2ccc3ccccc3c2CCC1[n+]1ccc2ccccc2c1 (stereo not given)
active: [2]; [8] 76% | [2]; at 50.0 µM 77.3% | [3]; [8] 79% | [3]; at 50.0 µM 70.7% | [4]; at 50.0 µM 83.6% | [5]; at 50.0 µM 71% | [6]; [8] 85%
inactive: [1]; [7] 1% | [1]; [8] 57% | [1]; at 50.0 µM 53.4% | [2]; [7] 11% | [3]; [7] 7% | [4]; [7] -5% | [4]; [8] 29% | [5]; [7] -4% | [5]; [8] 63% | [6]; [7] 15% | [6]; at 50.0 µM 69.5%

O=C(O)c1ccc2c(c1)CCCC2
inactive: [1]; [7] -154% | [1]; [8] -116% | [1]; at 50.0 µM 16.2% | [2]; [7] -55% | [2]; [8] -53% | [2]; at 50.0 µM 6.3% | [3]; [7] -66% | [3]; [8] -58% | [3]; at 50.0 µM 9.5% | [4]; [7] -60% | [4]; [8] -61% | [4]; at 50.0 µM 52% | [5]; [7] -75% | [5]; [8] -70% | [5]; at 50.0 µM -12.9% | [6]; [7] -143% | [6]; [8] -101% | [6]; at 50.0 µM 21.4%

O=C(N/C(=C\c1ccc(Oc2ccc(Cl)c(Cl)c2)cc1)c1nc2ccccc2[nH]1)c1ccccc1
inactive: [1]; [7] 29% | [2]; [7] 10% | [3]; [7] 10% | [4]; [7] 13% | [4]; [8] 65% | [5]; [7] 15% | [6]; [7] 6%
active: [1]; [8] 97% | [1]; at 50.0 µM 97.8% | [2]; [8] 97% | [2]; at 50.0 µM 98.3% | [3]; [8] 97% | [3]; at 50.0 µM 98% | [4]; at 50.0 µM 95.6% | [5]; [8] 95% | [5]; at 50.0 µM 97.2% | [6]; [8] 89% | [6]; at 50.0 µM 98.2%

O=C1c2ccccc2C(=O)c2sc(Nc3ccc([N+](=O)[O-])cc3)nc21
active: [1]; [7] 89% | [1]; [8] 98% | [2]; [7] 91% | [2]; [8] 99% | [2]; at 50.0 µM 77.4% | [3]; [7] 99% | [3]; [8] 99% | [4]; [8] 99% | [5]; [7] 100% | [5]; [8] 99% | [5]; at 50.0 µM 80.7% | [6]; [7] 90% | [6]; [8] 99% | [6]; at 50.0 µM 84.5%
inactive: [1]; at 50.0 µM 60.3% | [3]; at 50.0 µM 58.1% | [4]; [7] 62% | [4]; at 50.0 µM 29%

O=C(NCc1ccccc1)N1CCN(c2ccccc2)C1=O
inactive: [1]; [7] -3% | [1]; [8] 3% | [1]; at 50.0 µM 47% | [2]; [7] -3% | [2]; [8] -5% | [2]; at 50.0 µM 2.65% | [3]; [7] -3% | [3]; [8] -1% | [3]; at 50.0 µM -2.15% | [4]; [7] -4% | [4]; [8] 13% | [4]; at 50.0 µM 36.5% | [5]; [7] 4% | [5]; [8] 12% | [5]; at 50.0 µM 6.95% | [6]; [7] -4% | [6]; [8] -4% | [6]; at 50.0 µM 11.7%

O=C1Nc2c(Cl)cc(Cl)cc2/C1=N/N=C/c1ccco1
active: [1]; [8] 84% | [2]; [8] 83% | [4]; [8] 74% | [5]; [8] 83% | [6]; [8] 94% | [6]; at 50.0 µM 89.2%
inactive: [1]; [7] 24% | [1]; at 50.0 µM 52.6% | [2]; [7] 26% | [2]; at 50.0 µM 53.4% | [3]; [7] 28% | [3]; [8] 68% | [3]; at 50.0 µM 67.3% | [4]; [7] 28% | [4]; at 50.0 µM 63.2% | [5]; [7] 21% | [5]; at 50.0 µM 55.4% | [6]; [7] 37%

Ic1ccc2c(c1)N(c1ccccc1)c1cc(N=c3ccc4nc5ccc(I)cc5n(-c5ccccc5)c-4c3)ccc1N2
active: [1]; at 50.0 µM 81.5% | [2]; at 50.0 µM 93.6% | [3]; at 50.0 µM 76% | [4]; at 50.0 µM 91.8% | [5]; at 50.0 µM 97.3% | [6]; at 50.0 µM 93.9%
inactive: [1]; [7] -3% | [1]; [8] 15% | [2]; [7] 12% | [2]; [8] 4% | [3]; [7] -4% | [3]; [8] -13% | [4]; [7] 1% | [4]; [8] 29% | [5]; [7] -8% | [5]; [8] 11% | [6]; [7] -7% | [6]; [8] 18%
